Test results: PubChem BioAssay (NCI)
Compounds without any hit were thinned out: in the full panel of roughly 79,000, 15% have a hit. Activity calls are given as the source filed them. Rule as the data show it: active = growth inhibition above about 70%; inactive = the rest.

Columns and labels:
[1] = NCI Yeast Anticancer Drug Screen. Data for the rad50 strain (AID 155);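 also: 0% = growth of vehicle-only cultures of the same strain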; details: S. cerevisiae rad50 strain growth inhibition; at 50.0 µM; stronger effect = higher value
Method in brief: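 Inhibition values express reduced yeast growth in compound-treated cultures relative to vehicle-treated controls.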

[2] = NCI Yeast Anticancer Drug Screen. Data for the mec2-1 strain (AID 157); details: S. cerevisiae mec2-1 strain, at 50.0 µM, stronger effect = higher value
Method in brief: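 Growth inhibition is read against vehicle-treated controls after compound exposure of the mec2-1 yeast strain, which is defective in DNA damage repair or cell cycle control.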

[3] = NCI Yeast Anticancer Drug Screen. Data for the sgs1 mgt1 strain (AID 161);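 also: 0% = growth of cultures given vehicle only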; details: S. cerevisiae sgs1 mgt1 strain, at 50.0 µM, stronger effect = higher value
Method in brief: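 This yeast growth screen uses a strain with defined DNA-repair lesions; compound-treated growth is compared with vehicle-treated growth.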

[4] = NCI Yeast Anticancer Drug Screen. Data for the cln2 rad14 strain (AID 165);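 also: 0% = growth equal to vehicle treated cultures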; details: S. cerevisiae cln2 rad14 strain, at 50.0 µM, stronger effect = higher value
Method in brief: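 Growth inhibition, relative to vehicle-treated controls, is the read-out. The test organism is a yeast strain with defined genetic alterations, cln2 rad14.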

[5] = NCI Yeast Anticancer Drug Screen. Data for the bub3 strain (AID 167); details: S. cerevisiae bub3 mutant strain, at 50.0 µM, stronger effect = higher value
Method in brief: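 Steps: expose the mutant yeast strain to compound; grow alongside vehicle-treated cultures; measure growth; express inhibition against the vehicle cultures.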

[6] = NCI Yeast Anticancer Drug Screen. Data for the mlh1 rad18 strain (AID 175); details: S. cerevisiae mlh1 rad18 strain growth inhibition; at 50.0 µM; stronger effect = higher value
Method in brief: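 Cells of a genetically altered yeast strain, deficient in DNA damage repair, were treated with compound. Their growth was then compared with that of vehicle-treated cultures to give inhibition.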

Measured: growth inhibition

CN1C(=O)C2(c3ccccc31)C1CC3C(CO1)C1C2C3(CO)CN1C#N (centres undefined)
inactive: [1] 34.1% | [2] 12.9% | [3] -39.2% | [4] 1.1% | [5] -22.1% | [6] -6.8%

NC(CP(=O)(O)O)C(=O)O (centres undefined)
inactive: [1] 0.4% | [2] 5.7% | [3] -31.1% | [4] -55.2% | [5] -32.4% | [6] -37.6%

NC1CC(O)C(O)CC1c1ccc2c(c1)OCO2 (centres undefined)
inactive: [1] -26.5% | [2] -4.45% | [3] -15.9% | [4] -13.9% | [5] 6.9% | [6] -17.2%

CCCC(=O)OC1C(c2ccc(=O)oc2)C2(C)CCC3C(CCC4CC(OC(C)=O)CCC43C)C23OC13 (centres undefined)
inactive: [1] 1.55% | [2] -16.9% | [3] 1.5% | [4] 9.6% | [5] -5.95% | [6] 0.2%

CCCCCC(C)C1C(=O)NC(=O)NC1=O (centres undefined)
inactive: [1] 6.4% | [2] 12.9% | [3] 2.65% | [4] 5.7% | [5] 7.8% | [6] -6%

N#CC(C#N)=Cc1ccc(F)cc1
inactive: [1] -6.85% | [2] 5% | [3] -18.7% | [4] -15.7% | [5] 16.1% | [6] -15.5%

Cc1cc[n+](CCc2ccccc2)cc1
inactive: [1] 7.95% | [2] 15.1% | [3] 15.2% | [4] -8.35% | [5] 8.75% | [6] 9.6%

CN(C)C1OCC(C)(C)CO1
inactive: [1] -13.9% | [2] -34.7% | [3] -5.55% | [4] 12.3% | [5] -18% | [6] -7.1%

CC/C=C/C1(C(C)C)C(=O)NC(=O)NC1=O (tested in a mixture with another compound)
inactive: [1] 14.9% | [2] 0.35% | [3] 5.15% | [4] -27.4% | [5] 0.3% | [6] 13.7%

O=C1NCN(c2ccccc2)C12CCN(CCCS(=O)(=O)c1ccccc1)CC2
inactive: [1] -22.4% | [2] -13.6% | [3] -9.55% | [4] -22.6% | [5] 3.5% | [6] -18%

NC1C(=O)NC(=O)NC1=O
inactive: [1] 4.2% | [2] 11.4% | [3] 8.4% | [4] 15.1% | [5] 4.6% | [6] 22.8%

O=NN1CCCCC1
inactive: [1] -18.2% | [2] 7.1% | [3] 28.4% | [4] -15.1% | [5] 0.15% | [6] 18.9%

CCN(c1ccccc1)P(I)(c1ccccc1)(c1ccccc1)c1ccccc1
active: [1] 98.7% | [2] 99.5% | [3] 99.3% | [4] 98.6% | [5] 98.2% | [6] 99%

C[CH2][Pb]([Br])([CH2]C)[CH2]C
inactive: [1] -17.7% | [2] -1.4% | [3] -5.85% | [4] -14.1% | [5] -4.15% | [6] -1.45%

CCCC[N+]1(C)CCC(OC(=O)C(O)(c2ccccc2)C2CCCC2)C1 (centres undefined)
inactive: [1] 15.6% | [2] 5.25% | [3] 5.3% | [4] -32.8% | [5] -6.3% | [6] -5.5%

CCOP(=O)(OCC)Oc1c(Cl)c(Cl)c(Cl)c(Cl)c1Cl
active: [1] 70.3% | [3] 86% | [6] 78.5%
inactive: [2] 47.4% | [4] 28.4% | [5] 23.9%

O=C(O)c1ccccc1Cl
inactive: [1] -8% | [2] -11.5% | [3] 3.75% | [4] 30.9% | [5] 5.2% | [6] 16.4%

C#CCN(C)C(=O)N(CC#C)N=O
inactive: [1] 15.2% | [2] -4.95% | [3] 1.75% | [4] -11% | [5] -6.55% | [6] -23.4%

CSC(=S)N(C)c1nc(=[N+](C)C)ss1
inactive: [1] -12.8% | [2] -1.2% | [3] -9.8% | [4] -32.4% | [5] -2.25% | [6] 27.3%

O=C(Nc1cccc(Cl)c1)Oc1ccc(S(=O)(=O)F)cc1Cl
active: [1] 92.3% | [2] 94.7% | [3] 95.7% | [4] 91.2% | [5] 90.9% | [6] 94.8%

Cc1cc(=O)oc2cc(OC(=O)N(C)C)c(Cl)cc12
inactive: [1] -0.5% | [2] -11.3% | [3] 17.4% | [4] 24.4% | [5] 18.2% | [6] 10.3%

C[C@H](CCC1SC1(C)C)C1CCC2(C)C3=C(CC[C@]12C)[C@@]1(C)CC[C@H](O)C(C)(C)C1CC3 (some centres undefined)
inactive: [1] 9.85% | [2] -11.2% | [3] -11.2% | [4] -48.8% | [5] -5.2% | [6] 1.9%

CC(C)=CC1C(C(=O)OCc2cc3c(cc2Cl)OCO3)C1(C)C (centres undefined)
inactive: [1] 8.65% | [2] 12.1% | [3] -15.2% | [4] -48.9% | [5] 14.9% | [6] -3.9%

CC(O)CN(CCN(CC(C)O)CC(C)O)CC(C)O.[Cl-].[Zn+2] (centres undefined)
inactive: [1] 14.9% | [2] 9.25% | [3] 17.4% | [4] 10.7% | [5] 8.8% | [6] 6.1%

CC(=O)O[C@H]1CC[C@]2(C)[C@H]3CC[C@]4(C)[C@@H](OC(C)=O)CC[C@H]4[C@@H]3[C@H](C=O)[C@]2(O)C1
inactive: [1] 7.9% | [2] 4.35% | [3] -8.6% | [4] 4.25% | [5] -0.75% | [6] 8.7%

CC1=CC(=O)CCC12CCOC2=O (centres undefined)
inactive: [1] -54.1% | [2] -20.1% | [3] -21.3% | [4] -40.6% | [5] -13.2% | [6] -7.55%

CN1CN(c2ccccc2)C2(CCN(CCC3COc4ccccc4O3)CC2)C1=O (centres undefined)
inactive: [1] -15.4% | [2] -10.3% | [3] -10.1% | [4] -1.4% | [5] -4.45% | [6] -1.35%

CC(C)C(Br)C(=O)O (centres undefined)
inactive: [1] -6.85% | [2] -16.6% | [3] -21.1% | [4] -41.5% | [5] -9.5% | [6] 2.1%

CCc1cc(C)cc2[n+]1CC=C2C
inactive: [1] 6.45% | [2] 5.1% | [3] 6.85% | [4] 21.7% | [5] -0.7% | [6] 14.5%

O=C(O)CCCc1ccc(N(CCCl)OCCCl)cc1
inactive: [1] -21.1% | [2] -3.3% | [3] 16.7% | [4] 10.2% | [5] 13.3% | [6] -0.25%

N.N.N.N.N.N#Cc1nn[n-]n1.[Cl-].[Co+3]
inactive: [1] 4.95% | [2] 9.25% | [3] 16.8% | [4] 24.4% | [5] 12.3% | [6] 12.9%

CCN(CC)C1CCCCC1
inactive: [1] 19.8% | [2] 16.1% | [3] -0.9% | [4] -35.7% | [5] -0.9% | [6] 11.2%

CSc1nc2cc(Cl)ccc2c2c1C=NCCN2
inactive: [1] 28.6% | [2] 19.2% | [3] 13.7% | [4] -43.4% | [5] -24.1% | [6] 4.05%

CCC(Br)C(=O)OCCCl (centres undefined)
inactive: [1] 12% | [2] 13.7% | [3] 7.7% | [4] -4.75% | [5] 15.5% | [6] 3.6%

O=N[O-].O=N[O-].[NH2-].[NH2-].[NH2-].[NH2-].[Ni]
inactive: [1] 0.55% | [2] 7% | [3] 19.6% | [4] -48.7% | [5] -14.8% | [6] 13.3%

CCN1CCOC(CC)(c2cc(Cl)cc(Cl)c2Cl)C1 (centres undefined)
inactive: [1] 6.35% | [2] 20.4% | [3] 8.4% | [4] 13.2% | [5] 4.3% | [6] 20.4%

Cc1c2ccncc2c(C)c2c1[nH]c1ccccc12
active: [1] 91.2% | [2] 89.5% | [3] 90.5% | [4] 84.9% | [5] 89.6% | [6] 90.7%

Cc1ncc(C)[n+]2c(C)csc12
inactive: [1] 5% | [2] -7.95% | [3] -5.05% | [4] -0.4% | [5] -0.9% | [6] -23.4%

c1cc[c]([Hg][S]c2nc3ccccc3s2)cc1
inactive: [1] -22.4% | [2] -7.1% | [3] -6.05% | [4] -37.3% | [5] -5.15% | [6] -5.1%
